Results from PubChem BioAssay (NCATS).
Results filed as inconclusive are left out. The source made the active and inactive calls. Calls follow the shape of the dose curve; as a rule, active = well fitted curve in the direction sought with a large enough effect; inconclusive = small, poorly fitted or top-dose-only effect, or another doubt; inactive = no such curve, though single readings can be large; an effect the other way counts as inactive or inconclusive.

Assays:
[1] = test system: Zika virus NS2B-NS3 protease; assay: Primary screen GU AMC qHTS for Zika virus inhibitors (AID 1347154); also: nearly all actives have a fitted effect of over 70% in size; also: potency is read from the fitted curve at half-maximal effect
In short: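 Unlinked Zika NS2B hydrophilic domain/NS3 protease domain noncovalent complex (25 nM final) in 10 mM Tris-HCl pH 8.0, 0.01% Tween 20, with AMC peptide substrate. Fluorescence (ex 340, em 450 nm) change over 15 min, room temperature; percent inhibition fitted to 4-parameter Hill equation.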

[2] = test system: Zika virus NS2B-NS3 protease (unlinked complex); assay: Primary screen GU Rhodamine qHTS for Zika virus inhibitors: Unlinked NS2B-NS3 protease assay (AID 1347159); also: nearly all actives have a fitted effect of over 60% in size
In short: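 Unlinked NS2B/NS3, 25 nM; Rhod110 peptide, 1.5 microM; compounds, up to 114 microM. Reaction run 15 min at RT in 10 mM Tris-HCl pH 8.0, 0.01% Tween 20; kinetic fluorescence change fitted with a 4-parameter Hill model.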

[3] = test system: Zika virus NS2B-NS3 protease (linked construct); assay: Primary screen NINDS Rhodamine qHTS for Zika virus inhibitors (AID 1347160); settings: outcome: dose series up to 57.1 µM unless noted; also: nearly all actives have a fitted effect of over 55% in size
In short: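 Single-chain NS2B-NS3 protease, 25 nM, pH 8.0; compounds preincubated 15 min. Activity: Rhodamine110 release from 1.5 microM substrate over 15 min, room temperature, data fitted to 4-parameter Hill.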

[4] = qHTS to identify inhibitors of the type 1 interferon - major histocompatibility complex class I in skeletal muscle: primary screen against the NCATS Pharmaceutical Collection (AID 1347407);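 also: luminescence of HiBiT knocked into endogenous HLA-B as interferon-induced MHC class I level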
In short: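 A qHTS format is used: 8-point, 1:5 compound series with 46 uM top final concentration, applied alongside 4 ng/ml IFN-beta to HLA-B*08:01-HiBiT knock-in myoblasts. Luminescence is measured after 24 h treatment.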

[5] = biological target: Protein phosphatase 1D (Homo sapiens) (UniProt O15297); assay: RapidFire Mass Spectrometry qHTS Assay for Modulators of WT P53-Induced Phosphatase 1 (WIP1) (AID 1347424);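 also: amount of dephosphorylated VEPPL-S-QETFS peptide product formed by WIP1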; also: potency is read from the fitted curve at half-maximal effect
In short: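 Mass-spectrometric measurement of dephosphorylated peptide after a 5 min room-temperature reaction of 10 nM WIP1 with 2 uM phosphopeptide, following 1 h compound preincubation in 30 mM MgCl2 buffer.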

[6] = biological target: Protein phosphatase 1D (Homo sapiens) (UniProt O15297); assay: Rhodamine-PBP qHTS Assay for Modulators of WT P53-Induced Phosphatase 1 (WIP1) (AID 1347425)
In short: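 Steps: enzyme with Rh-PBP sensor and compounds, room-temperature incubation of 1 hr, baseline read, addition of VEPPL-pS-QETFS (10 uM final), kinetic fluorescence reads at 525/598 nm. Activity equals final minus baseline signal.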

[7] = test system: Zika virus NS2B-NS3 protease (unlinked complex); assay: Confirmatory screen GU AMC qHTS for Zika virus inhibitors (AID 1347153); also: potency is read from the fitted curve at half-maximal effect; nearly all actives have a fitted effect of over 70% in size
In short: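 Unlinked enzyme 25 nM, Tris pH 8.0/0.01% Tween 20; cpd 15 min RT, dark; + AMC substrate 10 µM (Km 18.3 µM); 340/450 nm read at t0 and 15 min; % inhibition → 4-param fit.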

[8] = Confirmatory screen NINDS Rhodamine qHTS for Zika virus inhibitors (AID 1347161); also: potency is read from the fitted curve at half-maximal effect; nearly all actives have a fitted effect of over 60% in size
In short: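 In 10 mM Tris-HCl pH 8.0 containing 0.01% Tween 20, linked NS2B-NS3 protease (25 nM final) is exposed to test compounds for 15 min. Cleavage of 1.5 microM Rhodamine110 substrate is tracked by fluorescence over 15 min.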

[9] = test system: Zika virus NS2B-NS3 protease (linked); assay: 384 well plate NINDS AMC confirmatory qHTS for Zika virus inhibitors (AID 1347163); also: nearly all actives have a fitted effect of over 50% in size; also: potency is read from the fitted curve at half-maximal effect
In short: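 Fluorescence at 355/460 nm was read after 25 minutes of cleavage of 30 microM Ac-VKTGKR-AMC at room temperature, in the dark. Before substrate addition, compounds (up to 1 mM final) sat ~15 minutes with 5, 30 or 60 nM linked protease. Signals were normalized to no-enzyme and no-inhibitor wells.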

[10] = test system: Zika virus NS2B-NS3 protease (linked construct); assay: 384 well plate NINDS Rhodamine confirmatory qHTS for Zika virus inhibitors (AID 1347164); settings: rhodamine-110 peptide substrate fluorescence; also: potency is read from the fitted curve at half-maximal effect; nearly all actives have a fitted effect of over 65% in size
In short: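 Cleavage of Ac-LKRR-Rhodamine 110 (10 microM final) by linked protease (final 5, 30 or 60 nM) was followed as fluorescence at 485/538 nm after 25 min, room temperature, dark. Compounds preincubated ~15 min.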

[11] = Vero cells viability qHTS for Zika virus inhibitors (AID 1347167)
In short: (§1)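 To flag cytotoxic protease inhibitors, viability is measured by ATP-dependent luminescence (CellTiter Glo) after cells attached overnight receive compound for 24 to 48 hours in DMEM with 4% FBS.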

[12] = HepG2 cells viability qHTS for Zika virus inhibitors (AID 1347168)
In short: as §1

[13] = qHTS to identify inhibitors of the type 1 interferon - major histocompatibility complex class I in skeletal muscle: primary screen against the NCATS Mechanism Interrogation Plate v5.0 (MIPE) Libary (AID 1347411); also: nearly all actives have a fitted effect of over 65% in size
In short: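 Luminescence from CRISPR HiBit-tagged endogenous HLA-B in human myoblasts reported MHC class I level after 24 h of IFN-beta (4 ng/ml) plus compound. Compounds ran as 11-point 1:3 series, top 46 uM final.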

[14] = biological target: Lysine-specific demethylase 5B (Homo sapiens) (UniProt Q9UGL1); assay: Optimization screen for KDM5B Histone Demethylases FDH coupled qHTS against the LOPAC library (AID 1347166)
In short: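 KDM5BDeltaAP (200nM final) in 50mM HEPES pH 7.5, 0.01% Tween-20 was preincubated with compound for 10 min at room temperature. A substrate mix of 12.5uM H3K4Me3, 25uM a-ketoglutarate, ascorbate, Fe2+, NAD+ and formaldehyde dehydrogenase was then added. NADH fluorescence (340/450 nm) was read initially and after 30 min.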

[15] = qHTS to identify inhibitors of the type 1 interferon - major histocompatibility complex class I in skeletal muscle: primary screen against the NCATS LOPAC collection (AID 1347405);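 also: lytic HiBiT luminescence reporting HLA-B protein level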
In short: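 After 24 h at 37 C with compounds (7-point, 1:4.3 dilutions, 46 uM top final) plus 4 ng/ml IFN-beta, luminescence from lytic HiBiT detection was measured. HLA-B*08:01 in C25cl48 myoblasts carried an endogenous C-terminal HiBiT tag; medium lacked dexamethasone.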

[16] = qHTS for inhibitors of adenylyl cyclases using a fission yeast platform: a pilot screen against the NCATS LOPAC library (AID 1347410)
In short: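 Inhibition of GNAS-stimulated AC9 activity in S. pombe was inferred from derepression of a PKA-repressed fbp1-GFP reporter, measured as cytometric fluorescence after 18 h at 30C with compounds at up to 57 µM.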

[17] = Validation qHTS assay for inhibitors of Activation Induced Cytidine Deaminase (AID): UDG Counterscreen signal (AID 1347427)
In short: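 Fluorescence at 560 nm excitation, 665 nm emission reports UDG signal after 250 mM NaOH (2x) addition and 30 min. Enzymes (AID 1 uM, UDG 2 U/mL, at 4/3x) preincubated 10 min with compound, then 4 h with 4x 250 nM DJC20/DJC23 substrate at room temperature.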

[18] = Tertiary RLuc qRT-PCR qHTS assay for Zika virus inhibitors (AID 1347169); also: top concentration of the series differs between compounds; nearly all actives have a fitted effect of over 55% in size
In short: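 Inhibition of ZIKV-RLuc replication in Vero cells, read as Renilla luminescence 1-1.5 hrs after live-cell substrate addition, following 48-72 hrs infection at MOI 1-2 in presence of compound.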

Measured: Potency

Chain of Lysine-specific demethylase 5B (Homo sapiens) (Q9UGL1 whole entry, looked up): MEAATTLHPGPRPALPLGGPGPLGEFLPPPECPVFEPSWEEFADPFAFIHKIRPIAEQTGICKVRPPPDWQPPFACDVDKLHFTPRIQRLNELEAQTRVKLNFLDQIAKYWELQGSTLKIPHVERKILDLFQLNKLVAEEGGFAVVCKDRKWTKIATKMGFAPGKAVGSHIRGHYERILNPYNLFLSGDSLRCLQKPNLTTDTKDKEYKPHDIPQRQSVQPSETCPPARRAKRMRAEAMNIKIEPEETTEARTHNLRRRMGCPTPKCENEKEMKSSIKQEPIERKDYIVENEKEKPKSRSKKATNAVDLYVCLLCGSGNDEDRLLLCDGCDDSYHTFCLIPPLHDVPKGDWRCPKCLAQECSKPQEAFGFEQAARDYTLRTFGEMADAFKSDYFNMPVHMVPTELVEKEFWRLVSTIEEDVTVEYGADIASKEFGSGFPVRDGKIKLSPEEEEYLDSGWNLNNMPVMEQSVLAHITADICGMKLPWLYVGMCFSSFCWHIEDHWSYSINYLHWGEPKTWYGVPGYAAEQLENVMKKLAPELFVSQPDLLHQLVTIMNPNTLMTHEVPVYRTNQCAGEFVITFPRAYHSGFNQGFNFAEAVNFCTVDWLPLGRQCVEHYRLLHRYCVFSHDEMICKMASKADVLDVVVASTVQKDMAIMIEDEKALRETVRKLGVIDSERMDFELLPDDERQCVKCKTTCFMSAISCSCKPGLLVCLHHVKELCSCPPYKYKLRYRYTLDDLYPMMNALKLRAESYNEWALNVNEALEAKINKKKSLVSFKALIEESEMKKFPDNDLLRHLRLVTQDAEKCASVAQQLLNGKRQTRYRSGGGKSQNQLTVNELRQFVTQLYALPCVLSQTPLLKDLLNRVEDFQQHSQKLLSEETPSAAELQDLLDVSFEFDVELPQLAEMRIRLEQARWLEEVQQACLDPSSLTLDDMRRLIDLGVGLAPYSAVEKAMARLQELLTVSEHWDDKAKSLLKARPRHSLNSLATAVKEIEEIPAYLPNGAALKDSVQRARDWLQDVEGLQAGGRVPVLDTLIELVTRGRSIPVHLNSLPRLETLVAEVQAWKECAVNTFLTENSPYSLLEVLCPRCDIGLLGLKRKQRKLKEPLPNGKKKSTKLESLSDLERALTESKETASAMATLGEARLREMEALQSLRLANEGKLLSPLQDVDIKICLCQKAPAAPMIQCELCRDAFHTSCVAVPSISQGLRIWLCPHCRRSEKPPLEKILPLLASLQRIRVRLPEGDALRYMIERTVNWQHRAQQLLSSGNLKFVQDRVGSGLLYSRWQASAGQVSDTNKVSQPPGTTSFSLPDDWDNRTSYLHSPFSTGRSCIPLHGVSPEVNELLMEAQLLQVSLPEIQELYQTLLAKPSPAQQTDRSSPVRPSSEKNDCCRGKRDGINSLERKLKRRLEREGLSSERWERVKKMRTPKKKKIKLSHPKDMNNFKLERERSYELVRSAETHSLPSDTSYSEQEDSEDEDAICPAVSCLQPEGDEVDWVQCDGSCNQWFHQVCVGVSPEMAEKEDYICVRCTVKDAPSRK
Chain of Protein phosphatase 1D (Homo sapiens) (O15297 whole entry, looked up): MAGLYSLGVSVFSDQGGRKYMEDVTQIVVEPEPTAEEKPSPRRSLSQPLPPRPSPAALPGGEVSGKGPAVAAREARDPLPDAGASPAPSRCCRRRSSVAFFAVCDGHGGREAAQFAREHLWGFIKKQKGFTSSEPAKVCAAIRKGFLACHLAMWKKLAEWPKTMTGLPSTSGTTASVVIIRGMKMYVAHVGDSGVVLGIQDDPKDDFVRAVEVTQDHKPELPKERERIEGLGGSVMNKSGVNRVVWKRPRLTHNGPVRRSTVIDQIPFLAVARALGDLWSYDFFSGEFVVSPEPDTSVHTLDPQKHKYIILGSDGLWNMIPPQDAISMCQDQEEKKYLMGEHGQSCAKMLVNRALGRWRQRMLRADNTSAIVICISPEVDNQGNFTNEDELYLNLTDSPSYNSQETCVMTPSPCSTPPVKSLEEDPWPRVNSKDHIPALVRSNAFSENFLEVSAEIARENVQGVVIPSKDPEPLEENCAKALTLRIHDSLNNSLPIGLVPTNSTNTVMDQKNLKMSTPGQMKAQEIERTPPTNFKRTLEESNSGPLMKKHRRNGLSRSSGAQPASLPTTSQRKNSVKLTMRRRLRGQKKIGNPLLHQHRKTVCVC

CC(=O)O[C@@H]1C(=O)O[C@@H]2[C@H]1OC(=O)[C@@H]2OC(C)=O
inactive: [1] | [2] | [3] | [4] | [5] | [6]

O=C(Nc1ccc(S(=O)(=O)N2CCOCC2)cc1)c1cc(Cl)ccc1NS(=O)(=O)c1ccc(Cl)s1
active: [7] 17.1 µM | [1] 14.4 µM | [8] 1.75 µM | [10] 10 µM | [5] 11.2 µM
inactive: [9] | [11] | [12] | [13]

O=C(NN1CCCC1)NS(=O)(=O)c1ccc(Cl)cc1
inactive: [1] | [3] | [4] | [5] | [6]

O=[N+]([O-])c1nccn1CO[C@@H](CO)[C@H](O)CO
inactive: [1] | [2] | [3] | [5] | [6]

CC(=O)[C@H]1CC[C@H]2[C@@H]3C=CC4=CC(=O)CC[C@@]4(C)[C@@H]3CC[C@]12C
inactive: [1] | [2] | [3] | [4] | [5] | [6]

CCN1CCN(c2cc(-c3ccc(F)cc3)c3c(n2)CCCCCC3)CC1
inactive: [1] | [2] | [3] | [4] | [5] | [6]

CC(=O)OCC(=O)Nc1cc(C#N)cc(NC(=O)COC(C)=O)c1Cl
inactive: [1] | [2] | [3] | [4] | [5] | [6]

O=C1NC(c2cccc([N+](=O)[O-])c2)=CCN1c1ccccc1O
inactive: [1] | [2] | [3] | [14] | [15] | [16] | [17]

CC(C(=O)O)c1ccc(/C=C2\CCCCC2=O)cc1 (stereo not drawn)
inactive: [1] | [2] | [3] | [5] | [6]

Nc1ncnc2n[nH]c(Nc3ccc(F)cc3)c12
inactive: [1] | [2] | [3] | [14] | [16] | [17]

COc1ccccc1N1CCN(CCN2C(=O)CC3(CCCC3)CC2=O)CC1
inactive: [1] | [2] | [3] | [14] | [15] | [16] | [17]

CC(C)(C)c1nnc(NS(=O)(=O)c2ccccc2)s1
inactive: [1] | [2] | [3] | [4] | [5] | [6]

CCC(=O)O[C@H]1[C@H](O[C@@H]2[C@@H](C)[C@H](O[C@H]3C[C@@](C)(OC)[C@@H](O)[C@H](C)O3)[C@@H](C)C(=O)O[C@H](CC)[C@@](C)(O)[C@H](O)[C@@H](C)C(=O)[C@H](C)C[C@@]2(C)O)O[C@H](C)C[C@@H]1N(C)C
inactive: [11] | [12] | [18] | [4] | [6]
active: [7] 19.2 µM | [8] 2.78 µM | [9] 355 µM | [10] 63.1 µM
